Measured values: the supplement of paper PMC10849652
Targets with a hit are over-represented here; the source holds about 7,900 in all. About 0.6% of all pairs of compound and target were hits. A number with no mark means an inactive call.

UniProt Q6N063, sequence (Q6N063 whole entry, looked up): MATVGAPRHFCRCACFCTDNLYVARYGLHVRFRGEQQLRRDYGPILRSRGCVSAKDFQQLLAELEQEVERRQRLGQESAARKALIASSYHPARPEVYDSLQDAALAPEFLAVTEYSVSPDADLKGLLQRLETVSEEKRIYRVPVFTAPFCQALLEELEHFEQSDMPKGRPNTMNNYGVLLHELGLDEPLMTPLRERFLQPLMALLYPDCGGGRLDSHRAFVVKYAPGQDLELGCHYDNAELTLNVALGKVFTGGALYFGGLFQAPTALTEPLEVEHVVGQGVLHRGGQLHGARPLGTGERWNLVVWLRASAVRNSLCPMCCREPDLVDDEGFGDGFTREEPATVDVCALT
UniProt Q12968, sequence (Q12968 whole entry, looked up): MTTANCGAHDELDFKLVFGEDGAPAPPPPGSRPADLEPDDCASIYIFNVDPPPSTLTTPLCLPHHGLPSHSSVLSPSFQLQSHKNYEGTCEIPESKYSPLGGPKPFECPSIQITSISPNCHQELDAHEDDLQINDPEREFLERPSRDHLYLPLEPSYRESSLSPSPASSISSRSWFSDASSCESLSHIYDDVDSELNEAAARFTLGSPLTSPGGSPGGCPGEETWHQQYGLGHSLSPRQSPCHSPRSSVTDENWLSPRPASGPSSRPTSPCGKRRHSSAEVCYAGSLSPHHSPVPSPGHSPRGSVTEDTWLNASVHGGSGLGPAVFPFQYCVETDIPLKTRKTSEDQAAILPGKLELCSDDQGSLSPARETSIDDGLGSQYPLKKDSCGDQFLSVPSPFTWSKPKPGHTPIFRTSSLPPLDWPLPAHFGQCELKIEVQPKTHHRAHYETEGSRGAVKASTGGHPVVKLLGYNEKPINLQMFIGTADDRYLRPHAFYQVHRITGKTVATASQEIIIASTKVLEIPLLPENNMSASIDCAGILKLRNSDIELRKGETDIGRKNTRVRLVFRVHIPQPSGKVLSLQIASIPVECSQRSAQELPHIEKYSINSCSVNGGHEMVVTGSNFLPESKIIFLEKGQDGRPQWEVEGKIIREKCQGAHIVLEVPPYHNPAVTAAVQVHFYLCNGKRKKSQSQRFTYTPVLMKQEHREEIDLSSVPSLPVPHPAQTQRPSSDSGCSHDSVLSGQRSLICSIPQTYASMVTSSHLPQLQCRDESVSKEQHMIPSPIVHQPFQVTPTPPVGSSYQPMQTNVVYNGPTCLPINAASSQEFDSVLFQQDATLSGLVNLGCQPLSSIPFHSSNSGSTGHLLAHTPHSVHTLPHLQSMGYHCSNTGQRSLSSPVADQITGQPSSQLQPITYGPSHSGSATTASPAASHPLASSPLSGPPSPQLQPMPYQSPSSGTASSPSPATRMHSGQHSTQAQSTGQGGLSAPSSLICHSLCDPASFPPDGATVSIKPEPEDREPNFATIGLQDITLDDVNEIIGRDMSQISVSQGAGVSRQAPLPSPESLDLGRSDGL
UniProt P19338, sequence (P19338 whole entry, looked up): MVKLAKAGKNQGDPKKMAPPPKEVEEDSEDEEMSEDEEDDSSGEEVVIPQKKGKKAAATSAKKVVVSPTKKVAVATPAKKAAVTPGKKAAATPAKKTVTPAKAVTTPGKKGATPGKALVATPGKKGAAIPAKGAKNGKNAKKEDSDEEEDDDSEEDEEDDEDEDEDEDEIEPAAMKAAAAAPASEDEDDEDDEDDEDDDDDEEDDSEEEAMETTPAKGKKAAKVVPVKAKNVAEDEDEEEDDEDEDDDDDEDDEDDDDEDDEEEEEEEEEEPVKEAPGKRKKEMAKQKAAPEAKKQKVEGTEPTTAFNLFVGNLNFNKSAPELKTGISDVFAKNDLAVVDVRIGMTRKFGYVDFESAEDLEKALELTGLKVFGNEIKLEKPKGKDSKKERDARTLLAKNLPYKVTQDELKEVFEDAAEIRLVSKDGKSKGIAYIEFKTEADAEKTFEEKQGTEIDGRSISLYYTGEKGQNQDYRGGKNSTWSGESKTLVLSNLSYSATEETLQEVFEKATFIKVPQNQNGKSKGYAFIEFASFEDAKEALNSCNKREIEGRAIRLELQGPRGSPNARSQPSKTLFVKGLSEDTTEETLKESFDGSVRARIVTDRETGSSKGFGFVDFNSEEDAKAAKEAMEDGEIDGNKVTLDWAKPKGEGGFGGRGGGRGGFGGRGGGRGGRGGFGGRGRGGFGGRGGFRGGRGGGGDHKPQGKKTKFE
UniProt Q9HCE1, sequence (Q9HCE1 whole entry, looked up): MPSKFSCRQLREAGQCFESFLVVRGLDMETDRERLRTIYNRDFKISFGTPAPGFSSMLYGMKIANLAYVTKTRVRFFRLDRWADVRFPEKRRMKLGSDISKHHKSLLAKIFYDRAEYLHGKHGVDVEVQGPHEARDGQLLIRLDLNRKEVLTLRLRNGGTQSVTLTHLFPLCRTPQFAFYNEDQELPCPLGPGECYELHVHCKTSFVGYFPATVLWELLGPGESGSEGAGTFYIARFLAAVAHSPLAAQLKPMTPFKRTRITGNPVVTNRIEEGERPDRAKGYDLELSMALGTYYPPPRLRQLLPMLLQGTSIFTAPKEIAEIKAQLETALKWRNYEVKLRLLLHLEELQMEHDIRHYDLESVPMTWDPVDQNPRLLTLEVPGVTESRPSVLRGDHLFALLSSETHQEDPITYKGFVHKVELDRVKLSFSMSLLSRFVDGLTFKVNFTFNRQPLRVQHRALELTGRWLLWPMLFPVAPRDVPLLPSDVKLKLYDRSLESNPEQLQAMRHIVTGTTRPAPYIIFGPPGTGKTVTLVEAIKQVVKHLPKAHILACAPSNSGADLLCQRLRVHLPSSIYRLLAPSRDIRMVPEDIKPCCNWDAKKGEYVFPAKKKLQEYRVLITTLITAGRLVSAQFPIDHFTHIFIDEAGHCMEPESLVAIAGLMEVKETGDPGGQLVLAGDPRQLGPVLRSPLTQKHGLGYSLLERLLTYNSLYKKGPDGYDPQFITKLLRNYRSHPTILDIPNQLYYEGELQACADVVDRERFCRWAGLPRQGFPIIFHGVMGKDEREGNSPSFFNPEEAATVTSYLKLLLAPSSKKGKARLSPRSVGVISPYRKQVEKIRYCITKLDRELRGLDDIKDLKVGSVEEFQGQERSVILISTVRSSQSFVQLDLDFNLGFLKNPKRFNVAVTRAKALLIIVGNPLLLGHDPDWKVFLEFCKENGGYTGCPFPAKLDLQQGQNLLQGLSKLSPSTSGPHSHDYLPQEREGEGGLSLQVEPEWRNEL
UniProt Q96T76, sequence (Q96T76 whole entry, looked up): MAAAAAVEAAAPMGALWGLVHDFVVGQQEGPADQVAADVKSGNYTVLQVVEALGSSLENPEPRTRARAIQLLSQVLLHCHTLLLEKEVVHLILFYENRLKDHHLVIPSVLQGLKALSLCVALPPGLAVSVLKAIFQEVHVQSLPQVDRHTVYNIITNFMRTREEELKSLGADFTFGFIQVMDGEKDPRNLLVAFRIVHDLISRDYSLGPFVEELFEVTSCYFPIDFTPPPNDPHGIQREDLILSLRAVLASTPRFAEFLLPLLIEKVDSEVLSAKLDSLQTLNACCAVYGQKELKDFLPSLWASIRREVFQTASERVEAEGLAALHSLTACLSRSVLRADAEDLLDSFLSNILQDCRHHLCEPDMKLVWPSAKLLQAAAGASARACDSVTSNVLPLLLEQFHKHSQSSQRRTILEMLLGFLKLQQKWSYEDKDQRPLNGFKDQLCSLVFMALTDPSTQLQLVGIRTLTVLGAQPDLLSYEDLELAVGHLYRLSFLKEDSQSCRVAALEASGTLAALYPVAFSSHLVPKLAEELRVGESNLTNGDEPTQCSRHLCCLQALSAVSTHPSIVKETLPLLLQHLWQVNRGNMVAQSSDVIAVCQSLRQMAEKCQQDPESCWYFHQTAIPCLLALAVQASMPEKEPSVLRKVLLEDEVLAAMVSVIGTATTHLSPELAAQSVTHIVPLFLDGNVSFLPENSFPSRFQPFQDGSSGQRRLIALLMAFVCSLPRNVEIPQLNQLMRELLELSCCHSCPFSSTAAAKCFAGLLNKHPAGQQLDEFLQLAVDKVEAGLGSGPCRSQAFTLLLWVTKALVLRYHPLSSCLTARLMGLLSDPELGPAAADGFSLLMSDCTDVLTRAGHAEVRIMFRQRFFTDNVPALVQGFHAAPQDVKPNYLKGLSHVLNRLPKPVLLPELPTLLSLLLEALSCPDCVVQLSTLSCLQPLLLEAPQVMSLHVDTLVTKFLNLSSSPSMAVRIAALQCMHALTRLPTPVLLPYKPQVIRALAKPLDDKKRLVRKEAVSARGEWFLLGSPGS
UniProt P04181, sequence (P04181 whole entry, looked up): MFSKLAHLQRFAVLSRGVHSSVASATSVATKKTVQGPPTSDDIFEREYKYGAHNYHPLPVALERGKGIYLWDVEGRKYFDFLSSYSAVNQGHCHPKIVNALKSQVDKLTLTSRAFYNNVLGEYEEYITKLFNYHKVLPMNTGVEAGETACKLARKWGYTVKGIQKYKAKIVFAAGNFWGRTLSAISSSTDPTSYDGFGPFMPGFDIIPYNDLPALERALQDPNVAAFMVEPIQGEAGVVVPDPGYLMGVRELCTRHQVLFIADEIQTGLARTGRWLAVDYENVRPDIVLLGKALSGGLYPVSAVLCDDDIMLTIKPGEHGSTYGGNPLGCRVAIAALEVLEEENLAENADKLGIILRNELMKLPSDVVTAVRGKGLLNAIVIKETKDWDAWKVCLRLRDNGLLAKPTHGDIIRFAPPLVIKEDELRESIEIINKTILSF
UniProt Q9BV86, sequence (Q9BV86 whole entry, looked up): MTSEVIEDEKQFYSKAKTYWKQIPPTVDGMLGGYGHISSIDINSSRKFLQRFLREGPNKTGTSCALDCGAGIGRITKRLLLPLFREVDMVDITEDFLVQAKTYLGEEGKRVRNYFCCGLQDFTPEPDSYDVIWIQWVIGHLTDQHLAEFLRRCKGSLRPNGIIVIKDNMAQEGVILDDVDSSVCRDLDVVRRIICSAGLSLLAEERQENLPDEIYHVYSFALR
UniProt O14950, sequence (O14950 whole entry, looked up): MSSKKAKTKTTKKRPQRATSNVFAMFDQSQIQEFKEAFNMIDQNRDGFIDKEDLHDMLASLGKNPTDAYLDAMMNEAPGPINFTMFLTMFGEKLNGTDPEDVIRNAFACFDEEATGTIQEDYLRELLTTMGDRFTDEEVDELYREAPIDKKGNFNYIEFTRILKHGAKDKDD

The targets below were run with Cc1sc2c(c1C)C(c1ccc(Cl)cc1)=N[C@@H](CC(=O)OC(C)(C)C)c1nnc(C)n1-2 (assay: log2 fold change, soluble protein after heating vs DMSO (PISA); higher = thermal stabilisation; K562 cells, 10 uM, 30 min; active = over 0.2 and 3.5 SD of the protein, either way, in both replicates (recomputed)).
Outline: (§1)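 Quantification of soluble protein used TMTpro 16plex LC-MS/MS, with channel sums equalised. Samples were the supernatant after 21,000xg for 90 min of pooled aliquots from K562 cells (2×10^6 cells/mL) treated with 10 μM compound for 30 min, heated for 3 min over 48°C-58°C, and extracted in PBS with 0.5% NP-40 at 4°C. Values, from duplicates, describe thermal stability against control samples on a log2 fold-change scale.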
MOV10 (UniProt Q9HCE1) showed a log2 fold change of 0.145.
Target MSH6 (UniProt P52701) has a log2 fold change of -0.056.
Target MRPL34 (UniProt Q9BQ48) has a log2 fold change of 0.058.
Target NFATC3 (UniProt Q12968) has a log2 fold change of 0.16.
For MNAT1 (UniProt P51948), the log2 fold change was 0.033.
For NCL (UniProt P19338), the log2 fold change was 0.227.
In the case of MYLK (UniProt Q15746), the log2 fold change is reported as 0.118.
With MYL12B (UniProt O14950) the log2 fold change was -0.025.
For NNT (UniProt Q13423), the log2 fold change was -0.028.
Work on MRPS21 (UniProt P82921) yielded a log2 fold change of 0.116.
For PACS1 (UniProt Q6VY07), the log2 fold change was 0.002.
Target NPM3 (UniProt O75607) has a log2 fold change of 0.107.
Target MORF4L2 (UniProt Q15014) has a log2 fold change of 0.028.
NDUFS8 (UniProt O00217) gave a log2 fold change of -0.023.
Work on NOLC1 isoform 2 (UniProt Q14978) yielded a log2 fold change of -0.012.
Target MND1 (UniProt Q9BWT6) has a log2 fold change of 0.088.
NDUFB1 (UniProt O75438) showed a log2 fold change of -0.138.
With NTMT1 (UniProt Q9BV86) the log2 fold change was -0.118.
For OGFOD2 (UniProt Q6N063), the log2 fold change was 0.091.
In the case of NDUFAF6 (UniProt Q330K2), the log2 fold change is reported as 0.063.
For NECTIN2 (UniProt Q92692), the log2 fold change was -0.009.
In the case of MT-ATP6 (UniProt P00846), the log2 fold change is reported as -0.223.
Target NMRAL1 (UniProt Q9HBL8) has a log2 fold change of -0.139.
MRPS2 (UniProt Q9Y399) showed a log2 fold change of 0.079.
MTFR1L (UniProt Q9H019) was tested, and the log2 fold change was 0.048.
NELFA (UniProt Q9H3P2) showed a log2 fold change of -0.07.
MRPL50 (UniProt Q8N5N7) gave a log2 fold change of -0.022.
With NAPG (UniProt Q99747) the log2 fold change was -0.023.
NA isoform 3 (UniProt Q4G0T1) gave a log2 fold change of 0.024.
In the case of OAT (UniProt P04181), the log2 fold change is reported as -0.024.
MSH2 (UniProt P43246) showed a log2 fold change of -0.037.
With NUP210 (UniProt Q8TEM1) the log2 fold change was -0.013.
For MMS19 isoform 8 (UniProt Q96T76), the log2 fold change was 0.002.
MRPS16 (UniProt Q9Y3D3) was tested, and the log2 fold change was 0.014.
With NACC1 (UniProt Q96RE7) the log2 fold change was -0.037.
With NPC1 (UniProt O15118) the log2 fold change was 0.009.
Work on MLST8 (UniProt Q9BVC4) yielded a log2 fold change of -0.05.
Work on NOP53 (UniProt Q9NZM5) yielded a log2 fold change of 0.353.

Each target was assayed with c1ccc([C@@H]2C[C@H]2NC2CCNCC2)cc1 in the same assay as above.
Outline: as §1
Target MOV10 (UniProt Q9HCE1) has a log2 fold change of 0.057.
In the case of MSH6 (UniProt P52701), the log2 fold change is reported as -0.008.
In the case of MRPL34 (UniProt Q9BQ48), the log2 fold change is reported as -0.051.
NFATC3 (UniProt Q12968) gave a log2 fold change of 0.065.
MNAT1 (UniProt P51948) showed a log2 fold change of 0.068.
NCL (UniProt P19338) gave a log2 fold change of 0.
MYLK (UniProt Q15746) was tested, and the log2 fold change was -0.21.
For MYL12B (UniProt O14950), the log2 fold change was -0.077.
NNT (UniProt Q13423) showed a log2 fold change of 0.
MRPS21 (UniProt P82921) was tested, and the log2 fold change was -0.016.
PACS1 (UniProt Q6VY07) showed a log2 fold change of -0.014.
NPM3 (UniProt O75607) was tested, and the log2 fold change was -0.019.
MORF4L2 (UniProt Q15014) gave a log2 fold change of 0.091.
For NDUFS8 (UniProt O00217), the log2 fold change was -0.02.
Target NOLC1 isoform 2 (UniProt Q14978) has a log2 fold change of 0.108.
Target MND1 (UniProt Q9BWT6) has a log2 fold change of 0.102.
Work on NDUFB1 (UniProt O75438) yielded a log2 fold change of 0.055.
In the case of NTMT1 (UniProt Q9BV86), the log2 fold change is reported as -0.049.
In the case of OGFOD2 (UniProt Q6N063), the log2 fold change is reported as 0.053.
For NDUFAF6 (UniProt Q330K2), the log2 fold change was 0.024.
In the case of NECTIN2 (UniProt Q92692), the log2 fold change is reported as -0.012.
MT-ATP6 (UniProt P00846) gave a log2 fold change of -0.035.
For NMRAL1 (UniProt Q9HBL8), the log2 fold change was -0.094.
MRPS2 (UniProt Q9Y399) gave a log2 fold change of 0.003.
MTFR1L (UniProt Q9H019) was tested, and the log2 fold change was 0.028.
NELFA (UniProt Q9H3P2) was tested, and the log2 fold change was 0.035.
MRPL50 (UniProt Q8N5N7) was tested, and the log2 fold change was -0.05.
Target NAPG (UniProt Q99747) has a log2 fold change of -0.077.
In the case of NA isoform 3 (UniProt Q4G0T1), the log2 fold change is reported as -0.126.
OAT (UniProt P04181) gave a log2 fold change of -0.045.
MSH2 (UniProt P43246) gave a log2 fold change of 0.01.
In the case of NUP210 (UniProt Q8TEM1), the log2 fold change is reported as -0.028.
MMS19 isoform 8 (UniProt Q96T76) was tested, and the log2 fold change was -0.003.
With MRPS16 (UniProt Q9Y3D3) the log2 fold change was -0.074.
For NACC1 (UniProt Q96RE7), the log2 fold change was -0.015.
For NPC1 (UniProt O15118), the log2 fold change was 0.049.
Target MLST8 (UniProt Q9BVC4) has a log2 fold change of -0.071.
Work on NOP53 (UniProt Q9NZM5) yielded a log2 fold change of 0.097.
